This is part of a sample that, as a whole, favours compounds with a hit. Of some 83,000 tested, about 20% had one in any assay.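 The test compound was applied at a single concentration to cells in 96-well plates for 48 hours, and percent growth was recorded.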 Unmarked numbers belong to inactive results. Calls of active or inactive are those of the source. Rule for the calls: active = growth percent below 10; inactive = the rest.

Among the test systems are SR leukemia; RPMI-8226 leukemia; OVCAR-8 ovarian; OVCAR-5 ovarian; OVCAR-4 ovarian; SK-OV-3 ovarian; IGROV1 ovarian; OVCAR-3 ovarian; HS 578T breast; NCI/ADR-RES ovarian; T-47D breast; BT-549 breast; MDA-MB-435 melanoma; SW-620 colon; MCF7 breast; HCT-116 colon; HCC-2998 colon; KM12 colon.
What all share (experiment): NCI-60 one-dose screen, 48 h (100 = growth as untreated, 0 = no growth, -100 = all killed)
Holding throughout (details): 10 µM unless noted

Turning to `Cn1cc(-c2nonc2-c2c[nH]c3ccccc23)c2ccccc21`, the growth in the experiment with SR leukemia was 11.6%; with RPMI-8226 leukemia, 8.96% (active); in the experiment with OVCAR-8 ovarian, 16%; in the experiment with OVCAR-5 ovarian, 25.9%; in the experiment with OVCAR-4 ovarian, 30.5%; in the experiment with SK-OV-3 ovarian, 18.9%. Moreover, the growth with IGROV1 ovarian was 24.4%; with OVCAR-3 ovarian, -17.7% (active); in the experiment with HS 578T breast it was 6.76% (active); in the experiment with NCI/ADR-RES ovarian, 5.05% (active); with T-47D breast, 25.9%; in the experiment on BT-549 breast, 18.7%. Besides, the growth was -45.3% (active) with MDA-MB-435 melanoma; 22.4% in the experiment on SW-620 colon; 14.3% in the experiment on MCF7 breast; 5.44% (active) in the experiment on HCT-116 colon; 11.1% in the experiment on HCC-2998 colon; 7.64% (active) with KM12 colon.

`COc1cc(Nc2c3ccc(Cl)cc3nc3ccc(OC)cc23)c2ncccc2c1`: the growth is 19.8% with SR leukemia; 55.5% with RPMI-8226 leukemia; 46.1% with OVCAR-8 ovarian; 70.2% in the experiment on OVCAR-5 ovarian; 20.3% in the experiment on OVCAR-4 ovarian; 52.5% in the experiment with SK-OV-3 ovarian. Further, the growth is 32.2% in the experiment on IGROV1 ovarian; 33.9% in the experiment on OVCAR-3 ovarian; 65.1% in the experiment with HS 578T breast; 53.9% in the experiment on NCI/ADR-RES ovarian; 48.6% in the experiment on T-47D breast; 56.2% with BT-549 breast. In addition, the growth in the experiment with MDA-MB-435 melanoma is 65.6%; in the experiment with SW-620 colon it was 45.7%; in the experiment on MCF7 breast, 40.3%; with HCT-116 colon, 26%; with HCC-2998 colon, 44.8%; in the experiment on KM12 colon it was 39.3%.

Consider `COc1ccc(C(c2cc(OC)c(OC)c(OC)c2)N2CCCC2)cc1` (centres undefined), for which the growth in the experiment on SR leukemia was 23.9%; in the experiment on RPMI-8226 leukemia, 97.4%; with OVCAR-8 ovarian, 95.6%; with OVCAR-5 ovarian, 92.6%; in the experiment with OVCAR-4 ovarian, 101%; in the experiment with SK-OV-3 ovarian, 77.5%. In addition, the growth in the experiment with IGROV1 ovarian is 82.9%; in the experiment with OVCAR-3 ovarian, 66.6%; with HS 578T breast, 80.4%; in the experiment with NCI/ADR-RES ovarian, 69.4%; with T-47D breast, 89.8%; in the experiment with BT-549 breast, 81.6%. Besides, the growth in the experiment with MDA-MB-435 melanoma is -21.8% (active); in the experiment on SW-620 colon it was 47.8%; in the experiment on MCF7 breast, 64.1%; with HCT-116 colon it was 62.3%; in the experiment on HCC-2998 colon, 89.1%; in the experiment on KM12 colon it was 43.9%.

As for `N=C(N)c1ccc(-c2ccc(-c3ccc(F)cc3)s2)s1`, the growth with SR leukemia is -32.6% (active); with RPMI-8226 leukemia, -18.6% (active); with OVCAR-8 ovarian, -54.7% (active); in the experiment with OVCAR-5 ovarian it was -28.8% (active); in the experiment with OVCAR-4 ovarian it was -23.8% (active); in the experiment with SK-OV-3 ovarian, 80.5%. For the same molecule, the growth in the experiment with IGROV1 ovarian was -27.5% (active); in the experiment on OVCAR-3 ovarian it was -57.8% (active); in the experiment on HS 578T breast, 84.6%; with NCI/ADR-RES ovarian it was -33.3% (active); with T-47D breast, -38.2% (active); in the experiment on BT-549 breast, 80%. Moreover, the growth was -88.7% (active) in the experiment with MDA-MB-435 melanoma; -65.2% (active) with SW-620 colon; -67% (active) in the experiment with MCF7 breast; -57.3% (active) in the experiment with HCT-116 colon; -73.3% (active) with HCC-2998 colon; -76.1% (active) in the experiment on KM12 colon.

With `COc1ccc2nc3cc(Cl)ccc3c(NCCN)c2c1`, the growth was -45.4% (active) in the experiment with SR leukemia; -23.6% (active) with RPMI-8226 leukemia; -33.5% (active) in the experiment on OVCAR-8 ovarian; -61.6% (active) with OVCAR-5 ovarian; -86% (active) with OVCAR-4 ovarian; 69.3% in the experiment on SK-OV-3 ovarian. Moreover, the growth was -27% (active) with IGROV1 ovarian; -84.8% (active) with OVCAR-3 ovarian; 91.7% in the experiment on HS 578T breast; 19% in the experiment with NCI/ADR-RES ovarian; -72.3% (active) in the experiment on T-47D breast; -45.7% (active) in the experiment on BT-549 breast. In addition, the growth with MDA-MB-435 melanoma was -90.2% (active); with SW-620 colon it was -68.9% (active); in the experiment on MCF7 breast, -70.2% (active); in the experiment on HCT-116 colon, -73.2% (active); in the experiment on HCC-2998 colon, -73.2% (active); in the experiment on KM12 colon it was -64% (active).

As to `C#Cc1cccc(Oc2ccc(NC(=O)CCl)cc2)c1`, the growth in the experiment with SR leukemia is 13% [8.25 µM]; in the experiment on RPMI-8226 leukemia it was 23.9% [8.25 µM]; in the experiment on OVCAR-8 ovarian it was 31.4% [8.25 µM]; in the experiment with OVCAR-5 ovarian, 74.3% [8.25 µM]; in the experiment with OVCAR-4 ovarian it was 7.96% [8.25 µM] (active); in the experiment with SK-OV-3 ovarian, 98.9% [8.25 µM]. The growth in the experiment on IGROV1 ovarian was -71.6% [8.25 µM] (active); in the experiment with OVCAR-3 ovarian, -76.8% [8.25 µM] (active); with HS 578T breast it was 80.7% [8.25 µM]; in the experiment on NCI/ADR-RES ovarian it was 71.1% [8.25 µM]; with T-47D breast it was 53.9% [8.25 µM]; in the experiment with BT-549 breast, 38.7% [8.25 µM]. Also, the growth in the experiment with MDA-MB-435 melanoma was 31.7% [8.25 µM]; with SW-620 colon, 15.9% [8.25 µM]; in the experiment with MCF7 breast, 13.5% [8.25 µM]; in the experiment with HCT-116 colon, -0.801% [8.25 µM] (active); with HCC-2998 colon, 83% [8.25 µM]; in the experiment with KM12 colon it was 64.2% [8.25 µM].

`CCOC(=O)c1c2c(n3ccccc13)C(=O)c1ncccc1C2=O`: the growth in the experiment with SR leukemia is 18.6%; with RPMI-8226 leukemia, 29.2%; in the experiment on OVCAR-8 ovarian, 5.6% (active); in the experiment with OVCAR-5 ovarian, 42.2%; in the experiment on OVCAR-4 ovarian, 16.6%; in the experiment with SK-OV-3 ovarian, 22.2%. For the same molecule, the growth with IGROV1 ovarian was 31.8%; in the experiment on OVCAR-3 ovarian, -19.8% (active); with HS 578T breast, 52.6%; with NCI/ADR-RES ovarian it was 4.98% (active); in the experiment on T-47D breast, 41.8%; with BT-549 breast, 31.6%. The growth in the experiment with MDA-MB-435 melanoma was 39.8%; in the experiment on SW-620 colon it was 21.9%; in the experiment on MCF7 breast it was 5.14% (active); in the experiment on HCT-116 colon, 0.586% (active); in the experiment with HCC-2998 colon, 38.2%; in the experiment with KM12 colon, 24.1%.

Consider `COc1ccc(NC(=O)c2cccc(C3CCc4c(cc(OC)c(OC)c4OC)O3)c2)cc1` (centres undefined), for which the growth with SR leukemia is 5.23% (active); in the experiment with RPMI-8226 leukemia it was -24.2% (active); in the experiment with OVCAR-8 ovarian it was 35.1%; with OVCAR-5 ovarian, 64.8%; in the experiment with OVCAR-4 ovarian it was 53.1%; in the experiment on SK-OV-3 ovarian it was 26.8%. The growth was 37.6% in the experiment on IGROV1 ovarian; 6.25% (active) in the experiment with OVCAR-3 ovarian; 22% in the experiment on HS 578T breast; 8.7% (active) with NCI/ADR-RES ovarian; 16% in the experiment with T-47D breast; 25.9% in the experiment on BT-549 breast. Also, the growth with MDA-MB-435 melanoma was -10.5% (active); with SW-620 colon, 29%; with MCF7 breast, 11.3%; with HCT-116 colon, 14.6%; in the experiment on HCC-2998 colon, 50.7%; in the experiment on KM12 colon, 18.2%.

Values taken from PubChem BioAssay (NCI).
